The term inhibition denotes the relative decrease from the control value, in per cent.

Each structure is given as a SMILES string.

Holding throughout (format): functional
For assay [1], the target named is Solute carrier family 2, facilitated glucose transporter member 1 (Homo sapiens) (UniProt P11166). In words: ST_JUDE_LEISH: Cytotoxicity at 2uM final concentration against transgenic Leishmania Mexicana promastigotes LmGLUT1 that are glucose transport deficient and complemented with the human glucose transporter GLUT1. Activity is measured by DNA content using SYBR green in vitro.
Chain of Solute carrier family 2, facilitated glucose transporter member 1 (Homo sapiens) (P11166 whole entry): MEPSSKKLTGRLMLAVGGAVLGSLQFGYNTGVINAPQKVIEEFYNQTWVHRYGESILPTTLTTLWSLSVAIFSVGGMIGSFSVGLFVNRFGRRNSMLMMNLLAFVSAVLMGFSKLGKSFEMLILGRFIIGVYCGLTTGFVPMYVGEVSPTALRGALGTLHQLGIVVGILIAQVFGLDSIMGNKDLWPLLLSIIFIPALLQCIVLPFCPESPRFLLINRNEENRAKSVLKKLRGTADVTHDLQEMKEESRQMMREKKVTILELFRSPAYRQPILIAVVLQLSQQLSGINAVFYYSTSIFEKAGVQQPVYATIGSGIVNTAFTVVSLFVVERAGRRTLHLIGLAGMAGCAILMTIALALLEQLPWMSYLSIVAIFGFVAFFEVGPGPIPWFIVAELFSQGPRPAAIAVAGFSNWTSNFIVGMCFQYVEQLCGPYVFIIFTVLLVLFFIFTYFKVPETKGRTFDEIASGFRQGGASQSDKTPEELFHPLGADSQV

Assay [2] concerns the target Hexose transporter 1 (Plasmodium falciparum) (UniProt O97467). In words: ST_JUDE_LEISH: Cytotoxicity at 2uM final concentration against transgenic Leishmania Mexicana promastigotes LmPfHT that are glucose transport deficient and complemented with the Plasmodium falciparum hexose transporter. Activity is measured by DNA content using SYBR green in vitro.
The target of assay [3] is Glucose transporter (Leishmania mexicana) (UniProt O61059). In words: ST_JUDE_LEISH: Cytotoxicity at 2uM final concentration against transgenic Leishmania Mexicana promastigotes LmGT2 that are glucose transport deficient and complemented with the L. Mexicana glucose transporter 2. Activity is measured by DNA content using SYBR green in vitro.

For the molecule `O=C(NC(c1ccccc1)c1ccccc1)C(c1cc2ccccc2o1)N1CCN(C(c2ccccc2)c2ccccc2)CC1` (centres undefined), the results for the inhibition in assay [1], in assay [2] and in assay [3] were 4.42%, 2.92% and 0.24%, respectively.

As to `Cc1cccc(CNc2nc(C)cc(NCCC(=O)NCc3cccc(F)c3)n2)c1`, the inhibition was 7.68% in assay [1], 7.53% in assay [2] and 4.51% in assay [3].

For the molecule `CCCN(CCC)C(=O)c1cc(C(=O)N[C@@H](Cc2ccccc2)[C@H](O)CNC(C)(C)c2cccc(OC)c2)cc(N2CCCCS2(=O)=O)c1`, the inhibition in assay [1] is 1.96%; in assay [2], 1.53%; in assay [3], 2.14%.

On to `CCOC(=O)NCC(=O)Nc1cccc(-c2cccc(-c3nc4cccc(C)c4[nH]3)c2)c1`, for which the results for the inhibition in assay [1], in assay [2] and in assay [3] were 1.11%, 1.64% and 1.12%, respectively.

Turning to `CN1CCC(NC(=O)c2cccc(Nc3cc(Nc4cccc(Br)c4)ncn3)c2)CC1`, the figures for the inhibition in assay [1], in assay [2] and in assay [3] were 4.2%, 3.45% and 2.65%, respectively.

As for `O=C(/C=C/c1ccc(Cl)cc1)NCCCCCN1CCC(C(=O)Nc2ccc(Cl)cc2)CC1`, the values for the inhibition in assay [1], in assay [2] and in assay [3] were -0.92%, 0.51% and 2.24%, respectively.

For the molecule `COc1ccc(CCNCC(O)COc2nccc3c(S(=O)(=O)N4CCCNCC4)cccc23)cc1OC` (centres undefined), the figures for the inhibition in assay [1], in assay [2] and in assay [3] were -1.57%, -1.2% and -2.89%, respectively.

On to `Cc1ccccc1CNc1noc(-c2sccc2Br)n1`, for which the inhibition in assay [1] is -2.66%; in assay [2] it was -1.49%; in assay [3] it was -1.5%.

`CN1CCN(c2cc3c(cc2Cl)CCN3C(=O)Cc2ccc(Cl)c(NC(=O)Nc3cccc(C#N)c3)c2)CC1`: the inhibition was -0.57% in assay [1], -0.51% in assay [2] and -0.22% in assay [3].

For the molecule `Oc1cc(Nc2ccnc3cc(I)ccc23)ccc1F`, the inhibition is 1.98% in assay [1], -0.07% in assay [2] and 0.37% in assay [3].

Turning to `O=c1cc(NCCNCc2cccc(-c3ccccc3)c2)[nH]c2ccccc12`, the inhibition in assay [1] is 4.41%; in assay [2] it was -0.15%; in assay [3], 1.64%.

Regarding `CC[C@@]1(O)C(=O)OCc2c1cc1n(c2=O)Cc2c-1nc1cc3c(cc1c2CN1CCN(C)CC1)OCCO3`, the values for the inhibition in assay [1], in assay [2] and in assay [3] were 7.46%, 15% and 3.83%, respectively.

As to `CCCc1cn2c3c(cc(C(=O)N[C@@H](Cc4ccccc4)[C@H](O)CNC4CCCCC4)cc13)N(CC)S(=O)(=O)CC2`, the figures for the inhibition in assay [1], in assay [2] and in assay [3] were 0.5%, 0.94% and -0.79%, respectively.

On to `Clc1ccc(-c2cc(-c3csc(NCCN4CCOCC4)n3)on2)c(Cl)c1`, for which the inhibition in assay [1] stood at 12.4%; in assay [2], 9.19%; in assay [3], 10.6%.

`Cc1cnc(NCC2CCCCC2)nc1N[C@@H](CO)C(=O)Nc1ccccc1`: the inhibition was 1.68% in assay [1], 2.03% in assay [2] and -0.71% in assay [3].

For the molecule `NC(=O)c1ccccc1Nc1nc(Nc2cc[nH]n2)ncc1Cl`, the values for the inhibition in assay [1], in assay [2] and in assay [3] were 6.52%, 4.28% and 7.47%, respectively.

Consider `O=C(Nc1cccc(CN2CCN(Cc3ccc(O)cc3)CC2)c1)c1cc2ccccc2s1`, for which the inhibition in assay [1] was 8.18%; in assay [2] it was 7.34%; in assay [3], 8.57%.

Take `O=C(CCC1CCCC1)N(Cc1ccc(-c2ccc(CNCCc3ccccn3)cc2)cc1)CC1CCCCN1` (centres undefined): the inhibition in assay [1] stood at 15.2%; in assay [2] it was 4.22%; in assay [3], 1.88%.

As to `Cc1cc(NCCC(=O)Nc2ccccc2)nc(NCCc2ccccc2)n1`, the inhibition was 3.62% in assay [1], 1.77% in assay [2] and 0.45% in assay [3].

Consider `Nc1nc(N)c2c(ccc3nn(Cc4ccccc4)cc32)n1`, for which the values for the inhibition in assay [1], in assay [2] and in assay [3] were -0.49%, 0.59% and -0.15%, respectively.

With `COc1ccc(C)c(Nc2ccnc(Nc3cccc(-c4nc5ccccc5[nH]4)c3)n2)c1`, the values for the inhibition in assay [1], in assay [2] and in assay [3] were 3.82%, 1.79% and 2.68%, respectively.

In the case of `COc1cccc(Nc2nc(N)c3ccccc3n2)c1`, the results for the inhibition in assay [1], in assay [2] and in assay [3] were 22.4%, 18.8% and 7.62%, respectively.

With `O=C(NC1CCC1)C1CCN(C(c2ccc(Cl)cc2)c2ccc(Cl)cc2)CC1`, the inhibition is -0.62% in assay [1], 1.93% in assay [2] and -0.82% in assay [3].

As to `CCN(CC)c1ccc(NC(=S)NC2CCN(CCCCCNC(=O)/C=C/c3ccc(Cl)c(Cl)c3)CC2)cc1`, the inhibition in assay [1] was found to be 5.28%; in assay [2] it was 6.72%; in assay [3] it was 6.22%.

With `CC(C)c1ccc2[nH]c(C(=O)NC3CCC(N4CCCc5ccc(C#N)cc5C4)CC3)cc2c1` (centres undefined), the inhibition in assay [1] stood at 3.48%; in assay [2] it was 0.9%; in assay [3] it was 1.58%.

As for `NC(=O)C1CCN(Cc2cccc(-c3cccc(-c4nc5cc(C(F)(F)F)ccc5[nH]4)c3)c2)CC1`, the values for the inhibition in assay [1], in assay [2] and in assay [3] were 13.1%, 11.4% and 10.3%, respectively.

`CCCCc1cc(=O)oc2cc(C)cc(OCc3ccccc3F)c12`: the inhibition in assay [1] was -0.28%; in assay [2], 1.33%; in assay [3], 1.06%.

With `O=C(Nc1cccc(CN2CCCN(CC3CC3)CC2)c1)c1ccc(Cl)c(Cl)c1`, the inhibition came to 10.8% in assay [1], 10.2% in assay [2] and 12.6% in assay [3].

In the case of `CCc1cc(N2CCN(c3ccccc3F)CC2)nc(SCc2ccc(C(=O)NC3CC3)o2)n1`, the figures for the inhibition in assay [1], in assay [2] and in assay [3] were 2.82%, 1.67% and 2.15%, respectively.

For the molecule `CN(C)c1ccc(-c2ccc(C(=O)NC3CCN(Cc4ccccc4F)CC3)s2)cc1`, the inhibition in assay [1] worked out at 6.98%; in assay [2], 0.05%; in assay [3] it was 1.85%.

Regarding `NS(=O)(=O)c1cccc(-c2ccc3ncc(N4CCOCC4)nc3c2)c1`, the inhibition in assay [1] is 1.24%; in assay [2], 2.84%; in assay [3], -0.09%.

In the case of `COc1ccc2cc(C(=O)Nc3ccc4c(c3)CCN(C3CCC3)CC4)ccc2c1`, the inhibition in assay [1] is -2.16%; in assay [2] it was 2%; in assay [3], 3.8%.

Turning to `N=C(Nc1ccccc1)Nc1cccc(Cc2ccc([N+](=O)[O-])cc2)n1`, the inhibition in assay [1] came to 5.43%; in assay [2] it was 3.98%; in assay [3], 0.1%.
